# Experimental data: PubChem BioAssay AID489018 (Southern Research Specialized Biocontainment Screening …, 2010)
# About 350 (15%) of roughly 2,300 compounds were called active. The rule behind the calls is not given here. Not all results are given here. Potency and affinity values are given separately.
# Experiment: HepG2 cell cytotoxicity, dose response, cytotoxicity control for non-replicating M. tuberculosis project (AID 489018);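 note: HepG2 human liver cells; 100% = vehicle-treated cells and 0% = background signal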
# Settings: series mostly up to 20 µM; viability: at the top concentration
row,Compound,viability
1,COc1cc(/C=N/NC(=O)c2ccccn2)ccc1OC(=O)c1cccs1,92.5% (inactive)
2,COc1ccc(C(=O)Nc2ccccc2C(=O)N/N=C/c2ccco2)cc1,83% (inactive)
3,C/C(=N\Nc1ccc(Cl)cc1)c1ccccn1,90.1% (inactive)
4,O=C(COc1ccc(Cl)cc1)NNC(=O)c1ccccn1,105% (inactive)
5,O=C(N/N=C/c1ccccn1)c1ccccc1,87.5% (inactive)
6,COc1ccccc1/C=C/C=N/NC(=O)c1ccncc1,96.1% (inactive)
7,COc1ccc(N2C(=O)C(F)(F)C2c2cccc(F)c2)cc1 (configuration not stated),93.6% (inactive)
8,Cc1ccc(-c2nnc(NC(=O)c3ccco3)o2)c(C)c1,94.2% (inactive)
9,Cc1ccc(S(=O)(=O)/N=C(\CCl)N2CCOCC2)cc1,100% (inactive)
10,O=C(N/N=C/c1cccc2cccnc12)[C@H]1C[C@@H]1c1ccccc1,92.1% (inactive)
11,O=C(CCc1c[nH]c2ccccc12)Nc1ncccc1O,99.2% (inactive)
12,CC(C)c1ccc(/C=N/NC(=O)c2ccccn2)cc1,96.6% (inactive)
13,O=C(Nc1ccc(Br)cc1)c1cc([N+](=O)[O-])cc([N+](=O)[O-])c1,96.6% (inactive)
14,Nc1ccccc1C#CC(=O)c1ccccc1,114% (inactive)
15,COC(=O)COc1ccc(-c2ccccc2)cc1C=O,93.7% (inactive)
16,CCOC(=O)c1ccsc1NC(=O)CCS(=O)(=O)c1ccccc1,101% [at 5 µM] (inactive)
17,COc1ccc(-c2cc(C(F)(F)F)nc(S(C)(=O)=O)n2)cc1,119% [at 5 µM] (inactive)
18,COc1ccc(OCCOC(=O)CCS(=O)(=O)c2ccc(C)cc2)cc1,107% [at 5 µM] (inactive)
19,COc1ccc(C(=O)Cn2c(C)nc([N+](=O)[O-])c2Br)cc1,89.7% (inactive)
20,Cc1ccc2nc(/N=C(\N)NC(=O)NC3CCCCC3)nc(C)c2c1,83.8% (inactive)
21,O=C(COc1ccccc1)NC1CCCCC1,107% (inactive)

row,Compound,viability
1,Cn1cccc1/C=N\NC(=O)C1COc2ccccc2O1 (configuration not stated),89.8% (inactive)
2,O=C(C/C=N\OCc1ccc([N+](=O)[O-])cc1)Nc1ccc(Cl)cc1,91.9% (inactive)
3,O=C(NCC(c1cccs1)N1CCOCC1)c1cc([N+](=O)[O-])cc([N+](=O)[O-])c1 (configuration not stated),97.6% (inactive)
4,OC(CNCCc1ccc(C(F)(F)F)cc1)COc1ccc2ccccc2c1 (configuration not stated),96.9% [at 5 µM] (inactive)
5,OC(CNCCc1ccc(C(F)(F)F)cc1)COc1cccc2ccccc12 (configuration not stated),97.7% [at 5 µM] (inactive)
6,Cn1ccsc1=NC(=O)c1ccccc1F,103% (inactive)
7,CCc1ccc(C(=O)COC(=O)c2ccc(Cl)nc2)cc1,98.2% (inactive)
8,Cc1cccc(NC(=O)COc2ccc(Br)cc2)n1,107% (inactive)
9,Cc1nc([N+](=O)[O-])c(Br)n1CC(=O)c1ccccc1,96.7% (inactive)
10,c1ccc(-c2nc3ccccn3c2NC2CCCC2)nc1,89.2% [at 5 µM] (inactive)
11,O=C(N/N=C/C=C/c1ccccc1)c1ccncc1,106% (inactive)
12,O=C(Nc1ccccn1)c1ccc(C(=O)c2ccccc2)cc1,93.6% (inactive)
13,CC(C)(C)NCc1cc(Br)ccc1OCc1cccs1,70.4% (inactive)
14,CC(C)CCCn1c(O)c(/C=C2/C=CC=N2)c(=O)[nH]c1=O,107% (inactive)
15,CC1=C(C)/C(=N\OS(=O)(=O)c2ccccc2)C=CC1=O,95.9% (inactive)
16,CN(CC(=O)Nc1ccc(C#N)cc1)Cc1ccc(Cl)c(Cl)c1,106% (inactive)
17,Cc1ccccc1-c1cc2c(nn1)-c1ccccc1C2=O,99.2% (inactive)
18,Nc1ccc2c(c1)oc1ccccc12,113% (inactive)
19,COc1cc(OC)cc(-c2nc3ccccc3c(=O)o2)c1,94.9% (inactive)
20,O=C(COC(=O)c1ccccc1)NC12CC3CC(CC(C3)C1)C2,100% (inactive)
21,O=C(CC(=O)c1ccccc1O)c1cccc(F)c1,90.6% (inactive)

row,Compound,viability
1,O=C(O)c1ccc(NS(=O)(=O)/C=C/c2ccccc2)cc1O,101% (inactive)
2,CCn1c(NC(=O)C2CCCCC2)nc2ccccc21,103% [at 5 µM] (inactive)
3,Cc1cc(NC(=O)COc2ccccc2)ccc1Cl,89.3% (inactive)
4,O=c1cc(C(F)(F)F)[nH]c2c(C(F)(F)F)cccc12,87.7% (inactive)
5,CCc1nonc1NC(=O)COc1ccc(Cl)c(C)c1,105% (inactive)
6,CCOC(=O)Nc1cccc(OCC(=O)Nc2ccccc2OC)c1,114% (inactive)
7,CCOC(=O)Nc1ccc2c(c1)N(C(=O)CCN1CCOCC1)c1ccccc1S2=O (configuration not stated),100% (inactive)
8,O=C(Nc1nc2ccccc2[nH]1)c1cccc(Cl)c1,88.9% (inactive)
9,O=C(Nc1nc2ccccc2[nH]1)c1ccc(F)cc1,82.1% (inactive)
10,CN1CCC(O)(c2ccc(Cl)cc2)C(C(=O)c2ccc(Cl)cc2)C1 (configuration not stated),98.3% (inactive)
11,O=C(COc1ccc(Cl)cc1)Nc1ccccc1Cl,105% [at 5 µM] (inactive)
12,CC(C)c1ccc(OCC(=O)NCc2ccccc2)cc1,96.2% (inactive)
13,Cc1ccc(C)c(-c2nnc(NC(=O)C3=COCCO3)o2)c1,94.1% (inactive)
14,O=C(NCCc1c[nH]c2ccccc12)c1cc2ccccc2oc1=O,96.5% (inactive)
15,COc1ccccc1N1CCN(C(=O)c2ccc([N+](=O)[O-])s2)CC1,107% [at 5 µM] (inactive)
16,Fc1ccc(-c2nn(-c3ccccc3)cc2CNCc2ccccc2)cc1,71.3% (inactive)
17,Cc1ccc(-n2cc(CNCCn3nc(C)cc3C)c(-c3ccc(F)cc3)n2)cc1,76.2% (inactive)
18,Cc1cc(Br)ccc1OCC(=O)NNC(=O)C(=O)Nc1ccccc1,109% (inactive)
19,O=C(CCN1C(=O)/C(=C/c2ccccc2Cl)SC1=S)N1CCCC1,102% [at 5 µM] (inactive)
20,COc1cccc(OCc2nnc(-c3cccs3)o2)c1,96.8% (inactive)
